# Several values for one entry are separate records, joined by “and”; a condition that tells them apart may be missing. Equal values may be shown once. Results filed as inconclusive are left out. Where a call stands in place of a potency, no number is given. The source holds several records for some structures; these can differ, active in one and inactive in another. Activity calls are given as the source filed them. Unless noted, calls follow the shape of the dose curve; as a rule, active = well fitted curve in the direction sought with a large enough effect; inconclusive = small, poorly fitted or top-dose-only effect, or another doubt; inactive = no such curve, though single readings can be large; an effect the other way counts as inactive or inconclusive.
# Tests used:
# [1] = target: Calcium and integrin-binding protein 1 (Homo sapiens) (UniProt Q99828); assay: Primary qHTS for Identification of Calcium Integrin Binding Protein 1 (CIB1) Competitor (AID 1508620);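 also: GST tagged CIB1 binding a fluorescein labelled alphaIIb integrin peptide tracer; top concentration of the series differs between compounds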
# Chain of Calcium and integrin-binding protein 1 (Homo sapiens) (Q99828 whole entry, looked up): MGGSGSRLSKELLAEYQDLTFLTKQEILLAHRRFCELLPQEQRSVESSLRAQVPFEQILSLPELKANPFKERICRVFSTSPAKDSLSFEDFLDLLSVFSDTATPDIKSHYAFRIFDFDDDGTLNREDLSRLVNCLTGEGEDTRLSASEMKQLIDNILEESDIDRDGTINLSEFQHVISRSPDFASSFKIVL
# Procedure, shortened: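 CIB1-GST (1 uM final) and compound incubated 15 min at room temperature before adding FITC-alphaIIb peptide tracer (100 nM final). Competition for binding read by fluorescence polarization (ex 480, em 540) after another 15 min at room temperature.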
# [2] = target: Cytochrome P450 2D6 (Homo sapiens) (UniProt P10635); assay: Cytochrome P450 family 2 subfamily D member 6 (CYP2D6) small molecule antagonists: luciferase biochemical (cell-free) qHTS assay (AID 1645840; active = well fitted curve in the direction sought with a large enough effect in the repeat runs; an effect the other way counts as inactive or inconclusive; also: nearly all actives have a fitted effect of over 55% in size; also: potency is read from the fitted curve at half-maximal effect; as to activity change, negative = inhibition: series mostly up to about 57 µM)
# Chain of Cytochrome P450 2D6 (Homo sapiens) (P10635 whole entry, looked up): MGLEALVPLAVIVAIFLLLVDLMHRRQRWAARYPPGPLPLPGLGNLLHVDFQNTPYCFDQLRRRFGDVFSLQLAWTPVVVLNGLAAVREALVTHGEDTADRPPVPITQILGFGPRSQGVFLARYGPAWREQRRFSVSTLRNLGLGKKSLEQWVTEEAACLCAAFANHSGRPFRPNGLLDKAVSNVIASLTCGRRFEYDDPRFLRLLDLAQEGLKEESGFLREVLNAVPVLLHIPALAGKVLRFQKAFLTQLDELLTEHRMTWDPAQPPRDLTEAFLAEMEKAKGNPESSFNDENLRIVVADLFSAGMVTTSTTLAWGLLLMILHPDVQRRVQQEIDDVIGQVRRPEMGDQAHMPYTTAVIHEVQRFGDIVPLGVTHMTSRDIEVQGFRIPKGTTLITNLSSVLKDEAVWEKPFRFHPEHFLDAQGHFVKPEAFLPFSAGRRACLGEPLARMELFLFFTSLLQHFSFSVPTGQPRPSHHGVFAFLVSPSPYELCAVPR
# Procedure, shortened: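 P450-Glo CYP2D6 system: proluciferin substrate converted by enzyme to luciferin, read by luminescence proportional to activity. Enzyme-substrate mix with compound 10 min at room temperature, then NADPH regeneration 1 h before detection reagent.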
# [3] = target: Cytochrome P450 2C9 (Homo sapiens) (UniProt P11712); assay: Cytochrome P450 family 2 subfamily C member 9 (CYP2C9) small molecule antagonists: luciferase biochemical (cell-free) qHTS assay (AID 1645842; active = well fitted curve in the direction sought with a large enough effect in the repeat runs; an effect the other way counts as inactive or inconclusive; also: nearly all actives have a fitted effect of over 55% in size; also: potency is read from the fitted curve at half-maximal effect; as to activity change, negative = inhibition: series mostly up to about 57 µM)
# Chain of Cytochrome P450 2C9 (Homo sapiens) (P11712 whole entry, looked up): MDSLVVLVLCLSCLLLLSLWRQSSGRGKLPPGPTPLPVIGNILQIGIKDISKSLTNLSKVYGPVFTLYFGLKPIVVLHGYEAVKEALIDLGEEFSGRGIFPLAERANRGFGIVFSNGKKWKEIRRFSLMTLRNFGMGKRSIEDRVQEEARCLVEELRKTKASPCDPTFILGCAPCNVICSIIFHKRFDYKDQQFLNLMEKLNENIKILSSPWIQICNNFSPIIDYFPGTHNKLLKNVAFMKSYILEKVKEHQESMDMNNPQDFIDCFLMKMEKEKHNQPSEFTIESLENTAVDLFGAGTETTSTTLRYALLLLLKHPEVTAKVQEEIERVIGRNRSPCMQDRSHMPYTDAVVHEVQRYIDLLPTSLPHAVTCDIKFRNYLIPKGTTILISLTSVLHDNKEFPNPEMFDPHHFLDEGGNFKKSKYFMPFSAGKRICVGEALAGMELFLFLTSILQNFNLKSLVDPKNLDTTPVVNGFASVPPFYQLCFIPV
# Procedure, shortened: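 P450-Glo CYP2C9 system: proluciferin substrate with enzyme in mix containing 0.4% BSA, 10 min at room temperature, then NADPH regeneration solution added and incubated 1 h at 37C. Detection reagent stopped reaction; luminescence read after 20 min as RLU.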
# [4] = Primary qHTS for inhibitors of nuclear receptor binding SET domain protein 2 (NSD2) in an isogenic RCH-ACV NSD2 p.E1099K mutant (9B) (AID 1645876); also: nearly all actives have a fitted effect of over 70% in size; also: potency is read from the fitted curve at half-maximal effect
# [5] = Primary qHTS for inhibitors of nuclear receptor binding SET domain protein 2 (NSD2) in an RCH-ACV wild type WT cells (2C) (AID 1645877); also: nearly all actives have a fitted effect of over 70% in size; also: potency is read from the fitted curve at half-maximal effect
Structure (SMILES),Potency [1],Potency [2],Potency [3],Potency [4],Potency [5],"activity change, negative = inhibition [2]","activity change, negative = inhibition [3]","activity change, negative = viability loss [4]","activity change, negative = cell killing [5]"
COc1ccc([C@H]2CNC(=O)C2)cc1OC1CCCC1,inactive,inactive,inactive,inactive,inactive,–,–,–,–
COc1cc2ncnc(N3CCC(Oc4cnc5ccccc5n4)C3)c2cc1OC (stereo not given),inactive,inactive,10.7 µM (active),0.258 µM (active),0.145 µM (active),–,–,–,–
O=C(NCc1cccc(O)c1)Nc1nc(-c2ccncc2)cs1,inactive,0.849 µM (active),0.301 µM (active),9.34 µM (active),2.35 µM (active),–,–,–,–
CCC(Nc1ncnc2nc[nH]c12)c1nc2cccc(F)c2c(=O)n1-c1ccccc1 (stereo not given),inactive,inactive,13.5 µM (active),0.0728 µM (active),0.461 µM (active),–,–,–,–
N#Cc1ccc(C(=O)N2CCC3(CC2)N=C(N)c2c(F)ccc(F)c2N3)cn1,inactive,15.1 µM (active),inactive,inactive,inactive,–,–,–,–
CN1CCN(Cc2ccc(-c3cnc4[nH]cc(-c5ccc6[nH]ccc6c5)c4c3)cc2)CC1,inactive,2.13 µM (active),12 µM (active),1.45 µM (active),1.45 µM (active),–,–,–,–
CC(C)(C)c1cc(Br)cc([C@H](CC(=O)O)NC(=O)CNC(=O)c2cc(O)cc(NC3=NCC(O)CN3)c2)c1 (stereo not given in full),inactive,inactive,inactive,inactive,inactive,–,–,–,–
COc1ncc(Nc2ncc([C@H](C)N3CCN(S(C)(=O)=O)CC3)cc2-c2nc(C)nc(N)n2)cc1F,inactive,inactive,12 µM (active),5.8 nM (active) and 5.9 nM (active),57.8 nM (active) and 8.3 nM (active),–,–,–,–
CCCCc1ccc(C(=O)Nc2cc(-c3ccc(Cl)cc3)nn2-c2ccc(Cl)cc2)cc1,inactive,inactive,inactive,inactive,inactive,–,–,–,–
C[C@@H]1CN(Cc2ncccn2)C[C@H]1c1nc2c(cnn2C2CCOCC2)c(=O)[nH]1,inactive,inactive,inactive,inactive,inactive,–,–,–,–
NC1CCC(Nc2cc(-c3cccc(NCc4cccc(F)c4)n3)c(Cl)cn2)CC1 (stereo not given),inactive,15.1 µM (active),2.13 µM (active),0.0817 µM (active),0.0728 µM (active),–,–,–,–
NC(=O)c1cccc2cn(-c3ccc(C4CCCNC4)cc3)nc12 (stereo not given),inactive,inactive,inactive,3.25 µM (active),2.05 µM (active),–,–,–,–
CCOC(=O)c1cc(C#N)c(N2CCC(C(=O)NS(=O)(=O)Cc3ccccc3)CC2)nc1C,inactive,inactive,2.68 µM (active),inactive,inactive,–,–,–,–
CC(NC(=O)CCc1nc2ccccc2c(=O)[nH]1)c1ccccc1 (stereo not given),inactive,inactive,inactive,inactive,inactive,–,–,–,–
Cc1cc(OCc2nnc(SC3CCCC3)n2-c2cccnc2)ccc1-c1ccc(S(C)(=O)=O)cc1,inactive,inactive,8.49 µM (active),0.817 µM (active),1.45 µM (active),–,–,–,–
COC(=O)N1CCC(n2ncc3c(N4CCOCC4)nc(-c4ccc(NC(=O)Nc5ccc(CO)cc5)cc4)nc32)CC1,inactive,8.49 µM (active),6.74 µM (active),0.0163 µM (active),0.0183 µM (active),–,–,–,–
Cc1ccc(C(=O)Nc2noc3ccccc23)cc1,inactive,7.56 µM (active),16.9 µM (active),inactive,inactive,–,–,–,–
O=C(O)c1cccc(S(=O)(=O)N2CCc3ccccc3C2)c1,inactive,inactive,inactive,inactive,inactive,–,–,–,–
O=C1N=C(N2CCOCC2)CN1c1ccc(Cl)cc1,inactive,inactive,inactive,inactive,inactive,–,–,–,–
CCOc1ccc(NC(=S)N2CCC(C(O)(c3ccccc3)c3ccccc3)CC2)cc1,inactive,2.68 µM (active),9.52 µM (active),inactive,inactive,–,–,–,–
COc1ccc(C(=O)C2CCN(CC(=O)N(Cc3nc4c(c(=O)[nH]3)COCC4)CC3CC3)CC2)cc1,inactive,inactive,8.49 µM (active),inactive,inactive,–,–,–,–
CCCn1c(=O)c2[nH]c(-c3ccc(OCC(=O)O)cc3)nc2n(CCC)c1=O,inactive,inactive,inactive,inactive,inactive,–,–,–,–
COc1cc(Nc2nc3c(s2)CCCC3c2ccc(F)cc2)ccc1-n1cnc(C)c1 (stereo not given),inactive,0.849 µM (active),1.34 µM (active),11.5 µM (active),10.3 µM (active),–,–,–,–
CC1(C)CC(NC(=O)C(=O)Nc2ccc(Br)cc2)CC(C)(C)N1,inactive,inactive,inactive,8.17 µM (active),5.78 µM (active),–,–,–,–
COc1ccc(-c2cnc(-c3cccc4c3-c3ccccc3C4=O)o2)cc1,inactive,inactive,0.657 µM (active),0.0893 µM (active),0.0893 µM (active),–,–,–,–

Structure (SMILES),Potency [1],Potency [2],Potency [3],Potency [4],Potency [5],"activity change, negative = inhibition [2]","activity change, negative = inhibition [3]","activity change, negative = viability loss [4]","activity change, negative = cell killing [5]"
COc1c(Nc2ncc(Cl)c(N[C@H]3[C@@H](C(N)=O)[C@@H]4C=C[C@H]3C4)n2)ccc2c1CC[C@@H](N1CCOCC1)CC2,inactive,19 µM (active),6.01 µM (active),3.25 µM (active),3.25 µM (active),–,–,–,–
Cc1cc(C)c(CNC(=O)c2cc(-c3ccc(CN4CCOCC4)cc3)cc3c2cnn3C2CCCC2)c(=O)[nH]1,inactive,inactive,2.39 µM (active),inactive and 18.6 µM (active),inactive and 18.6 µM (active),–,–,–,–
Cc1cccc2c1NC(=O)C2(c1ccc(O)cc1)c1ccc(O)cc1,inactive,26.8 µM (active),9.52 µM (active),3.25 µM (active),8.17 µM (active),–,–,–,–
O=S(=O)(NCC1CC1)c1ccc(Nc2nccc(N3CCCc4cc(O)ccc43)n2)cc1,inactive,8.49 µM (active),1.07 µM (active),1.15 µM (active),1.15 µM (active),–,–,–,–
COC(=O)CCSCc1ccc(-c2onc(C)c2NC(=O)OC(C)c2ccccc2Cl)cc1 (stereo not given),inactive,2.68 µM (active),1.51 µM (active),inactive,inactive,–,–,–,–
Cc1onc(C(=O)N2CCN(C(c3ccc(Cl)cc3)c3ccc(Cl)cc3)CC2)c1[N+](=O)[O-],inactive,inactive,5.35 µM (active),0.23 µM (active),0.145 µM (active),–,–,–,–
Cc1cc(C(=O)N2CCCCc3ccccc32)ccc1CNC(=O)N1CCC[C@H]1C(=O)N(C)C,inactive,inactive,inactive,inactive,inactive,–,–,–,–
Cn1c(=O)n(-c2ccc(C(C)(C)C#N)cc2)c2c3cc(C#Cc4cccnc4)ccc3ncc21,inactive,inactive,0.522 µM (active),0.0178 µM (active),0.0142 µM (active),–,–,–,–
Cc1ccc(NC(=O)C(=O)NC2CC(C)(C)NC(C)(C)C2)cc1,inactive,inactive,inactive,inactive,inactive,–,–,–,–
COc1ncc2cc(C(=O)Nc3cc(C(=O)NCc4cccc(Cl)c4)ccc3Cl)c(=O)[nH]c2n1,inactive,inactive,19 µM (active),6.51 µM (active),5.8 µM (active),–,–,–,–
CCc1cc(CN2CC(C(=O)O)C2)sc1-c1noc(-c2ccc(Oc3ccccc3)cc2)n1,inactive,inactive,inactive,10 µM (active),10 µM (active),–,–,–,–
CC(C)(C)Nc1nc2cc(Cl)c(Cl)cc2nc1S(C)(=O)=O,inactive,6.01 µM (active),5.35 µM (active),1.29 µM (active),0.409 µM (active),–,–,–,–
CNC(=S)NS(=O)(=O)c1cc(CCNC(=O)c2cc(Cl)ccc2OC)ccc1OC,inactive,inactive,6.74 µM (active),inactive,inactive,–,–,–,–
CC1CCN(C(=O)CC#N)CC1N(C)c1ncnc2[nH]ccc12 (stereo not given),inactive,inactive,23.9 µM (active),inactive,inactive,–,–,–,–
CC[C@@H](N)CNc1ccnc(-c2cc(-c3cnn(C)c3)ccc2O)n1,inactive,9.52 µM (active),13.5 µM (active),1.29 µM (active),1.03 µM (active),–,–,–,–
C#CCN(Cc1cc2c(=O)[nH]c(C)nc2cc1Br)c1ccc(C(=O)NCc2cccnc2)cc1,inactive,inactive,3.01 µM (active),inactive,0.0023 µM (active),–,–,–,–
CN1CCc2nc(C(=O)N[C@@H]3C[C@@H](C(=O)N(C)C)CC[C@@H]3NC(=O)C(=O)Nc3ccc(Cl)cn3)sc2C1,inactive,inactive,inactive,inactive,inactive,–,–,–,–
O=C(O)C1CN(Cc2ccc(-c3nc4cc(Cc5ccccc5F)ccc4s3)c(F)c2)C1,inactive,–,–,–,–,8.94% [at 11.5 µM] (inactive),-11.3% [at 11.5 µM] (inactive),0.892% [at 9.23 µM] (inactive),2.02% [at 9.23 µM] (inactive)
O=C(c1cccc(Cl)c1F)N1CCN(Cc2cccc(Nc3nccs3)n2)CC1,inactive,1.69 µM (active),3.38 µM (active),0.817 µM (active),0.728 µM (active),–,–,–,–
Cc1ccc(NC(=O)Nc2cc(C(F)(F)F)ccc2F)cc1Nc1ccc2c(c1)NC(=O)/C2=C\c1ccc[nH]1,inactive,inactive,inactive,11.5 µM (active) and 16.6 µM (active),20.5 µM (active),–,–,–,–
COc1ccc(C(=O)Nc2ncc(-c3ccc(C(=O)O)cc3)s2)cc1,inactive,inactive,10.7 µM (active),1.63 µM (active),1.84 µM (active),–,–,–,–
O=C(Nc1nc2ccccc2n1CCc1ccccc1)c1ccccc1,inactive,inactive,8.49 µM (active),6.49 µM (active),5.15 µM (active),–,–,–,–
CCN1CCN(Cc2ccc(NC(=O)c3ccc(C)c(/C=C/c4cnc5[nH]ccc5c4OC)c3)cc2C(F)(F)F)CC1,inactive,6.74 µM (active),12 µM (active),129 nM (active) and 1.05 µM (active),230 nM (active) and 1.18 µM (active),–,–,–,–
CCCN1CCC(c2cccc(S(C)(=O)=O)c2)CC1,inactive,8.49 µM (active),inactive,inactive,inactive,–,–,–,–

# — PubChem BioAssay (NCATS)
